About 8,800 targets were measured; listed, in parts, are those with a hit and a random draw of the rest. About 0.5% of all pairs of compound and target were hits. Values without a mark were called inactive.

Sequence of UniProt Q13487 (Q13487 whole entry, looked up): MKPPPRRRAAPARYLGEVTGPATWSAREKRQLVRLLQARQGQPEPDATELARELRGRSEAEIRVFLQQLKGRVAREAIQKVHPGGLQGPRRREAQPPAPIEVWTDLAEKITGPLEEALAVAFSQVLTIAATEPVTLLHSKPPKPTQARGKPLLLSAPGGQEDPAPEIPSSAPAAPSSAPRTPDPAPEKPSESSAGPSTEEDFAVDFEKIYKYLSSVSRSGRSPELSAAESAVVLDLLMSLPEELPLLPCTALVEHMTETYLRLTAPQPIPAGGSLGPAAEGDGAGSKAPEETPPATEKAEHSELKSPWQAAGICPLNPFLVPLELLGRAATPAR
Sequence of UniProt O60906 (O60906 whole entry, looked up): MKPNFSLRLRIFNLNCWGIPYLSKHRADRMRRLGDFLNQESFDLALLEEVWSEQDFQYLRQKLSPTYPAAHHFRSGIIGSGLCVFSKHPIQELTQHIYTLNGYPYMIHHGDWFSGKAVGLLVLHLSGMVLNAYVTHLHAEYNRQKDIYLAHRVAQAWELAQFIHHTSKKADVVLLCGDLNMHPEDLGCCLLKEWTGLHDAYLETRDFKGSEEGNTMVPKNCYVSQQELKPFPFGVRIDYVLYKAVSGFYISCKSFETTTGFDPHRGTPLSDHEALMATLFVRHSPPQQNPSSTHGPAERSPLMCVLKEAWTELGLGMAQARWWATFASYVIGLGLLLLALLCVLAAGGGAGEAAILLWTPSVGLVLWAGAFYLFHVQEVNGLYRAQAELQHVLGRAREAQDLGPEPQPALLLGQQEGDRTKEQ
Sequence of UniProt O94768 (O94768 whole entry, looked up): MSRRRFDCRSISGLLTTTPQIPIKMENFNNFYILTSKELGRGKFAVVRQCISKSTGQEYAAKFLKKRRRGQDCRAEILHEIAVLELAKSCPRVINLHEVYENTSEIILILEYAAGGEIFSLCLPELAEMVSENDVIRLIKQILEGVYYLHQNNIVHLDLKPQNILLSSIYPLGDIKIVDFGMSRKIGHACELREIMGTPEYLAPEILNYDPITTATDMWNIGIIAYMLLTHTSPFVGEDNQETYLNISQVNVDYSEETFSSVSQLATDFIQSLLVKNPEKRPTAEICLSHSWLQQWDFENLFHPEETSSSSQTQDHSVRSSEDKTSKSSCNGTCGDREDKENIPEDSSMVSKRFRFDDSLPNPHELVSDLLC
Sequence of UniProt Q13309 (Q13309 whole entry, looked up): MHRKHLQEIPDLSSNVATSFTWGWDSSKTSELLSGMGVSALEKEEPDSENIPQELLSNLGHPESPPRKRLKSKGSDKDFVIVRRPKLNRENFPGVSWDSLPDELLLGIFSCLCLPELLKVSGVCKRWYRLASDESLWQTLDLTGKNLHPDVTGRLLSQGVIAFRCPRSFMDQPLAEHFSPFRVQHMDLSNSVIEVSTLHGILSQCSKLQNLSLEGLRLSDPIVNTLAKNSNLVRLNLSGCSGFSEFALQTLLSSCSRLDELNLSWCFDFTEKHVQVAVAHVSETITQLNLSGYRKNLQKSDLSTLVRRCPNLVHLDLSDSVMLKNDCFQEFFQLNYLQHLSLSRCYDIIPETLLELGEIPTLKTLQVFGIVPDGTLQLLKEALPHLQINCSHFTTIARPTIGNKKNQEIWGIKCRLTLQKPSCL
Sequence of UniProt Q8N196 (Q8N196 whole entry, looked up): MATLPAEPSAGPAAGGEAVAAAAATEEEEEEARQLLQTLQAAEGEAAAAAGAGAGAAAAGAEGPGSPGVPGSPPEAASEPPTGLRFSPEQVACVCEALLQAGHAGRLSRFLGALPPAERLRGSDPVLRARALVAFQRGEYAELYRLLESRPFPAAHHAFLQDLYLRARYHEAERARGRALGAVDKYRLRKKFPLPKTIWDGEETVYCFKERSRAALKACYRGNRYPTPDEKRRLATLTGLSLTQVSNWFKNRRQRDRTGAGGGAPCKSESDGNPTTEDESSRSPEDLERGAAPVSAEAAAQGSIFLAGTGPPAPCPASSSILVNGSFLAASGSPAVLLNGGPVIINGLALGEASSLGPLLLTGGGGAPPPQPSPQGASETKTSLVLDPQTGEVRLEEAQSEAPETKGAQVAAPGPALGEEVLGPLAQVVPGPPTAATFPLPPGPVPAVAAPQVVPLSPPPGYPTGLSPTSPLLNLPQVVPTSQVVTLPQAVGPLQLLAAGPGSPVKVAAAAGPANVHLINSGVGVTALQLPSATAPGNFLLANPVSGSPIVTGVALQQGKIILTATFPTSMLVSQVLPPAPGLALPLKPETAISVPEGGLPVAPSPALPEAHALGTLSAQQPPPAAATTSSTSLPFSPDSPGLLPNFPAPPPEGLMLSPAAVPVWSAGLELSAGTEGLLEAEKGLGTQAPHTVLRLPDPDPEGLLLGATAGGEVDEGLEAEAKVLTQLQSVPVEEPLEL
Sequence of UniProt Q15464 (Q15464 whole entry, looked up): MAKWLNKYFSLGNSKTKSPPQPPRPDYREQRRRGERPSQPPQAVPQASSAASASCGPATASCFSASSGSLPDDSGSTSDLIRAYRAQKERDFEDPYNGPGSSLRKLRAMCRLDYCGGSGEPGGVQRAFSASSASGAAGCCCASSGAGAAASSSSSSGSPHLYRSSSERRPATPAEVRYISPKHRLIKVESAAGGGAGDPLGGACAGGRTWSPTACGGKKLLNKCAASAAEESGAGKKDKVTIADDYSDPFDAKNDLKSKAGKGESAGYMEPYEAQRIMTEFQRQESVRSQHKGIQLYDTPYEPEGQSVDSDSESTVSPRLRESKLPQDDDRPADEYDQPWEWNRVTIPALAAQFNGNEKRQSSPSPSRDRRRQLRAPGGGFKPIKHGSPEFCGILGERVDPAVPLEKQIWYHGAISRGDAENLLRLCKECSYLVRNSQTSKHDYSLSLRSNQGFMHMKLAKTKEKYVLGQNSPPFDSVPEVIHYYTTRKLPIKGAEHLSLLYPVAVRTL
Sequence of UniProt P12931 (P12931 whole entry, looked up): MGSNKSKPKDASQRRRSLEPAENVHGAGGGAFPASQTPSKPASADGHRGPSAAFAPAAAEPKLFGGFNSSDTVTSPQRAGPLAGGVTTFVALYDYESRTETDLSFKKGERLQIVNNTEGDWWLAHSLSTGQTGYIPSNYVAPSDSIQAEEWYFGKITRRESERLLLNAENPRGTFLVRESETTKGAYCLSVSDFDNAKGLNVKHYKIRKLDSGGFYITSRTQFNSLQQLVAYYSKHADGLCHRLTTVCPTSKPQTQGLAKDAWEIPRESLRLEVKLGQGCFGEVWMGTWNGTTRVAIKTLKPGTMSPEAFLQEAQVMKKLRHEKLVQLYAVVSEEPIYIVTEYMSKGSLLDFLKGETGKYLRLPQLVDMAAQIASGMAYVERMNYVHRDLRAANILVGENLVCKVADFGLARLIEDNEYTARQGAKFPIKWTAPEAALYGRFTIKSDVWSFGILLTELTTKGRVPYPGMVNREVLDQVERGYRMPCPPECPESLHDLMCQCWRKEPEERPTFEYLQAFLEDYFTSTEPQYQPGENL
Sequence of UniProt Q9NP59 (Q9NP59 whole entry, looked up): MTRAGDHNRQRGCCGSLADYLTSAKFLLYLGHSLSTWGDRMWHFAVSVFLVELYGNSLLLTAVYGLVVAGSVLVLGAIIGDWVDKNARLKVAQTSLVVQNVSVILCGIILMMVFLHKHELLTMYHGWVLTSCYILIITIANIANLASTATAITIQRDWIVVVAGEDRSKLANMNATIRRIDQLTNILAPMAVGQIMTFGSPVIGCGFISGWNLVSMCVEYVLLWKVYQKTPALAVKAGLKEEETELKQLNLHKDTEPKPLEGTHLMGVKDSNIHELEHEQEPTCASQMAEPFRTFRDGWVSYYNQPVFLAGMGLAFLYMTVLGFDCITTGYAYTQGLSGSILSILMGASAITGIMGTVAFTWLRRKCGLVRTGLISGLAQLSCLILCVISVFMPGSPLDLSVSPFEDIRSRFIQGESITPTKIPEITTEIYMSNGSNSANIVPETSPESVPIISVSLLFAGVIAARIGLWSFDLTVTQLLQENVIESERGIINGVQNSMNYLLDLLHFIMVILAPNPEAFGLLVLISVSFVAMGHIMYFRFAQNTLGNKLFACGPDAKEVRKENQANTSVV
Sequence of UniProt Q15544 (Q15544 whole entry, looked up): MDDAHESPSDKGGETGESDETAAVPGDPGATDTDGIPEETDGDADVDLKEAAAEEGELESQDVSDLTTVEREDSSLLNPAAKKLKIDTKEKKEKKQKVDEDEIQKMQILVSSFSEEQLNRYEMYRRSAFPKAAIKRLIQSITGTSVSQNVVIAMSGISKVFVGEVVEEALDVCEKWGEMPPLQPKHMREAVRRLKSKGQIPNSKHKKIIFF
Sequence of UniProt Q96CQ1 (Q96CQ1 whole entry, looked up): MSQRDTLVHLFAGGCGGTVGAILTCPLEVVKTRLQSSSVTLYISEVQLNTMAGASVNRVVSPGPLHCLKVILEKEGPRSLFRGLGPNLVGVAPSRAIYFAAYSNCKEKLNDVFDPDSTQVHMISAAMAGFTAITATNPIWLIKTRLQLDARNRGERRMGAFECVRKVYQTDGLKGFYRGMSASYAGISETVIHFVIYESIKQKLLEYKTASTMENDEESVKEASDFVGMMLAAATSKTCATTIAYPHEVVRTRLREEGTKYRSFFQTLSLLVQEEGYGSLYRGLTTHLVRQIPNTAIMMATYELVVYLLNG
Sequence of UniProt P49675 (P49675 whole entry, looked up): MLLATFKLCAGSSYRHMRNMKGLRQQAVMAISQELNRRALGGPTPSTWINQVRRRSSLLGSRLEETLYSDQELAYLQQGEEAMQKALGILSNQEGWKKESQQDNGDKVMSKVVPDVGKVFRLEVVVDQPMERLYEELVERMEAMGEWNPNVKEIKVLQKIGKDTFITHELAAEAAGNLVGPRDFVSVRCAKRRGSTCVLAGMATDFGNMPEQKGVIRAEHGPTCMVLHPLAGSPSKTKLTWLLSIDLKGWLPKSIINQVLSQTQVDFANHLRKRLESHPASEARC

Compound in the test: CNc1nc(-c2ccc3c(N)n[nH]c3c2)cc(N2C[C@@H](C(=O)NC3CCCCC3)CC[C@H]2C)n1
The experiment in a line: log2 fold change, soluble protein after heating vs DMSO (PISA); higher = thermal stabilisation; K562 lysate, 10 uM; active = over 0.2 and 3.5 SD of the protein, either way, in both replicates (recomputed). The procedure, abridged: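 K562 pellets were dounce-homogenised in PBS pH 7.4 with 1 mM MgCl2, and the crude extract at 1 mg/mL protein was treated with 10 μM compound for 30 min. Aliquots were heated for 3 min across 48°C-58°C, pooled, and brought to 0.5% NP-40 at 4°C; soluble protein was the supernatant after 21,000xg for 90 min. Soluble protein was quantified by TMTpro 16plex LC-MS/MS with channel sums equalised, and reported as log2 fold change in thermal stability against DMSO controls, with values from duplicates.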
SKP2 (UniProt Q13309): the log2 fold change is 0.03.
With SRC isoform 2 (UniProt P12931) the figure was -0.031.
Turning to SLC12A6 isoform 2 (UniProt Q9UHW9), the log2 fold change is -0.008.
The figure for SMARCA4 isoform 4 (UniProt P51532) is 0.024; for SZT2 (UniProt Q5T011) it is 0.109; for STAR (UniProt P49675) it is 0.005.
The figure for STK38L (UniProt Q9Y2H1) is 0.06; for SHB (UniProt Q15464) it is 0.067.
In the case of SNAPC2 (UniProt Q13487), the log2 fold change is -0.175.
With TAF11 (UniProt Q15544) the figure was 0.137; with STK26 isoform 3 (UniProt Q9P289), 0.058; with SNRPD2 (UniProt K7EJB5), 0.054.
The figure for SLU7 (UniProt O95391) is -0.006.
With SLC25A36 (UniProt Q96CQ1) the figure was 0.029.
Take SMPD2 (UniProt O60906): the log2 fold change is -0.034.
The figure for SLC40A1 (UniProt Q9NP59) is -0.029; for STK17B (UniProt O94768) it is 0.642.
Consider SIX5 (UniProt Q8N196), for which the log2 fold change is 0.043.

The record behind these values is the supplement of paper PMC10849652.
